The sample as a whole holds a higher share of hits than the screen did.
14-3-3 PPI: modulators of human 14-3-3 gamma - Raf peptide interaction; P61981; FP, 14-3-3gamma / TMR-pS259-Raf peptide binding; inhibition, % at 40 µM; actives 0.19% (n = 160,000); AID 422; in the data active = inhibition above about 30%
Target sequence (P61981 whole entry, looked up): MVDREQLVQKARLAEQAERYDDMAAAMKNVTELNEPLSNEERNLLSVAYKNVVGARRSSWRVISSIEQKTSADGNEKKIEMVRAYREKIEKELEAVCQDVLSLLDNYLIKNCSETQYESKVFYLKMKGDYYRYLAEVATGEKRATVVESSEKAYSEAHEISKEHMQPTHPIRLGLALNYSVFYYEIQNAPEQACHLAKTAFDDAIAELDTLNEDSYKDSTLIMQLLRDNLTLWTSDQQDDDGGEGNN
Of the large screens only hits and unclear results are named; the others gave an inactive call.

Cc1nc2sc3c(c2c(=O)n1Cc1ccc(Cl)cc1)CCCC3	none
CCOC(=O)c1ccc(NC2=CC(=NS(=O)(=O)c3cccs3)c3ccccc3C2=O)cc1	14-3-3 PPI 67
COc1ccc(C2C(C(=O)c3cccs3)=C(O)C(=O)N2c2nnc(C)s2)cc1OC (stereo not given)	none
Cc1ccc2cc3cc(C(=O)NC4CCN(Cc5ccccc5)CC4)oc3nc2c1	none
Cc1cc(-c2ccccc2C(=O)O)on1	none
C=CCSc1nnc2c(n1)OC(c1cccnc1)Nc1ccccc1-2 (stereo not given)	none
Cc1ccc2c(c1)c(=O)c1ccccc1n2CCCC(=O)Nc1ccccc1Cl	none
C=CCSc1nnc2c(n1)OC(c1ccncc1)Nc1ccc(Br)cc1-2 (stereo not given)	none
Cc1ccc(C2=CC(c3ccc(C)cc3)n3nnnc3N2)cc1 (stereo not given)	none
COc1ccc(C2C(C(=O)Nc3ccc4c(c3)OCCO4)CCC(=O)N2c2cc(OC)c(OC)c(OC)c2)cc1 (stereo not given)	none
O=C(Nc1cccc2ncccc12)c1csc2c1CCCC2	none
O=C(Nc1cc(N=Cc2cc(Cl)ccc2O)ccc1Cl)c1ccccc1	none
COc1ccc(NC(=O)C2C3C=CC4(O3)C2C(=O)N(CC2COc3ccccc3O2)C4C(=O)NC2CCCC(C)C2C)cc1 (stereo not given)	none
O=C(O)CCCNc1cc(N2CCN(C3CCCCC3)CC2)c2noc3c2c1C(=O)c1ccccc1-3	none
CCCOC(=O)C1=C(C)NC(=O)NC1c1ccc(O)c(OCC)c1 (stereo not given)	none
Cc1ccc(N=Cc2cc(Cl)cc([N+](=O)[O-])c2O)cc1Cl	14-3-3 PPI 42
CCC(=O)N1CCc2cc(S(=O)(=O)NCCN3CCCCC3C)ccc21 (stereo not given)	none
c1ccc(-c2nnc(-c3ccccc3)o2)cc1	none
CSc1nnc2c3cc(F)ccc3n(Cc3ccccc3)c2n1	14-3-3 PPI 113
COc1ccccc1-c1coc2c(CN3CCOCC3)c(O)ccc2c1=O	14-3-3 PPI 30
COc1ccc(S(=O)(=O)CCC(=O)Nc2ccc(Br)cc2C)cc1	none
CCSc1nnc2c(n1)OC(c1ccccc1C)Nc1ccccc1-2 (stereo not given)	14-3-3 PPI 41
COc1ccc(OC)c(CN2CCC(N3CCN(CCO)CC3)CC2)c1	none
CC(C)Cc1ccc(S(=O)(=O)N2CCc3ccccc32)cc1	none
CCCSc1nnc2c(n1)OC(c1cccc(OCC)c1OC)Nc1ccccc1-2 (stereo not given)	none
COCCCNC(=O)c1cccn2c(=O)c3cc4ccccc4cc3nc12	none
Cc1cc(C=Nc2ccc(N3CCOCC3)cc2)c(O)c([N+](=O)[O-])c1	14-3-3 PPI 86
Cc1ccc2cc3cc(C(=O)NCCCN4CCC(C)CC4)oc3nc2c1	none
CCCCSc1nnc2c(n1)OC(c1ccccc1OC)Nc1ccccc1-2 (stereo not given)	none
COc1cccc(CNc2cccc3cccnc23)c1O	none
O=C(O)CC(C(=O)OCC1CCCO1)N1CCOCC1 (stereo not given)	none
O=c1c(-c2ccc3c(c2)OCCO3)coc2c(CN3CCOCC3)c(O)ccc12	none
Cc1nn(-c2ccc3ccccc3n2)c2c1C(=O)CC(C)(C)C2	none
CCOC(=O)C1=CN(Cc2ccc(Cl)cc2)C=C(C(=O)OCC)C1c1ccc(C)s1	none
Cc1cccc(Cc2c(C)nc3c(C(=O)NC(C)C)cnn3c2C)c1	none
COc1cc2ccccc2cc1C(=O)Nc1ccccc1Oc1ccccc1	none
CCCSc1nnc2c(n1)OC(c1ccncc1)Nc1ccccc1-2 (stereo not given)	none
Oc1ccc(Cl)cc1C=Nc1ccc2nc(-c3ccccc3)[nH]c2c1	14-3-3 PPI 30
COc1ccc(-n2c(=O)[nH]cc(C(=O)Nc3ccc4c(c3)OCCO4)c2=O)cc1	none
CCOC(=O)c1c(NC(=O)c2ccccc2F)sc(C(=O)Nc2ccc(C)c(Cl)c2)c1C	none
O=C(O)C1C2CCC(C2)C1C(=O)N1CCN(c2ccccc2F)CC1 (stereo not given)	14-3-3 PPI 43
Cc1ccc2cc3cc(C(=O)NCCCN4CCN(C)CC4)oc3nc2c1	14-3-3 PPI 66
CCOc1ccccc1C(=O)Nc1cc(OC)ccc1OC	none
COc1ccc(-c2coc3c(C)c4oc(=O)c(C)c(C)c4cc23)cc1	none
O=C(c1cnccn1)N1CCN(c2ccccc2F)CC1	none
COc1ccc(C=Nc2ccccc2)cc1	none
CCc1ccc(Nc2cc(C(=O)O)c3ccccc3n2)cc1	none
COc1ccc(CCN2C(=O)CC(C(=O)Nc3ccc(Br)cc3)SC2=Nc2ccccc2)cc1 (stereo not given)	none
COc1cc(C(=O)NCc2n[nH]c(=S)n2-c2cccc(C(F)(F)F)c2)cc(OC)c1OC	none
Oc1cc2c(c3c(O)c4ccccc4c(O)c13)=NCCN=2	none
O=[N+]([O-])c1cc(Cl)cc(C=Nc2ccc(Cl)c(-c3nc4ccccc4o3)c2)c1O	none
O=C(Nc1ccccc1)c1cc2ccccc2c(C=Nc2ccc(Cl)cc2)c1O	none
Cc1ccc(-n2c(=O)[nH]cc(C(=O)Nc3ccc4c(c3)OCCO4)c2=O)cc1C	14-3-3 PPI 37
CC(=O)N1CCc2cc(S(=O)(=O)NCCCN3CCN(C)CC3)ccc21	none
CCC1CCCCN1CCNS(=O)(=O)c1ccc2c(c1)CCN2C(=O)C1CCC1 (stereo not given)	14-3-3 PPI 52
Cc1ccc2cc3cc(C(=O)N4CCN(C5CCCCC5)CC4)oc3nc2c1	none
Cc1ccc(C(C)C)c(OCC(=O)Nc2ccc(C)c(C)c2)c1	none
COC(=O)c1cc(OC)c(OC)cc1NC(=O)NS(=O)(=O)c1ccc(C)cc1	none
COCCn1cc(C(=O)N2CCC(C(N)=O)CC2)c2c3ccccc3n(C)c2c1=O	none
Cc1ccc2cc3cc(C(=O)NC4CCCC4)oc3nc2c1	none
Clc1ccc(-n2ncc3c(Nc4cccc5c4CCCC5)ncnc32)cc1	none
O=C1C(Nc2ccccc2)=CC(=NS(=O)(=O)c2cccs2)c2ccccc21	none
Cc1ccc2cc3cc(C(=O)N4CCN(c5ccc([N+](=O)[O-])cc5)CC4)oc3nc2c1	none
O=[N+]([O-])c1ccc(-c2nc3ccc([N+](=O)[O-])cc3o2)cc1	none
CC1(C)CC(=O)C2=C(C1)N(Cc1ccccc1)C1=C(C(=O)CC(C)(C)C1)C2c1ccc(O)cc1	none
O=C(NC(=O)N1CCN(c2ccccc2F)CC1)c1ccccc1	none
COc1cc(C2Nc3ccc4ccccc4c3C3=C2C(=O)CCC3)ccc1OC(C)=O (stereo not given)	none
Cc1cccc(C2C=C(c3ccc(Br)s3)Nc3nnnn32)c1 (stereo not given)	14-3-3 PPI 48
COc1cc(C2NC(=O)NC(C)=C2C(=O)OCc2ccccc2)cc(Br)c1O (stereo not given)	none
COc1ccc(C2/C(=C(\O)c3ccc(C)cc3)C(=O)C(=O)N2CCN(C)C)cc1 (stereo not given)	none
NS(=O)(=O)c1ccc(CCNC(=O)c2cccn3c(=O)c4cc5ccccc5cc4nc23)cc1	14-3-3 PPI 91
CC1CC(C)CN(c2cc(NCCCC(=O)O)c3c4c(onc24)-c2ccccc2C3=O)C1 (stereo not given)	none
Cc1ccc(S(=O)(=O)N2CCC(C(=O)N3CCC(C(=O)NC(C)C)CC3)CC2)cc1	none
CCCCSc1nnc2c(n1)OC(c1cccc(OCC)c1OC)Nc1ccccc1-2 (stereo not given)	14-3-3 PPI 70
CCOc1ccc(N=Cc2c(O)c(C(=O)Nc3ccccc3OC)cc3ccccc23)cc1	14-3-3 PPI 59
CC(=O)Nc1ccc(N=Cc2c(O)c(C(=O)Nc3ccccc3)cc3ccccc23)cc1	14-3-3 PPI 174
O=C(Nc1ccccc1Cl)c1cc(S(=O)(=O)N2CCCc3ccccc32)ccc1F	none
CCC(=O)Nc1ccc(S(=O)(=O)Nc2cc(C)on2)cc1	none
COc1ccc(C=Nc2ccco2)cc1	14-3-3 PPI 32
